Records with an inconclusive call do not appear. Calls of active or inactive are those of the source. Unless noted, the call rests on the fitted dose curve; in most records, active means well fitted curve in the direction sought with a large enough effect in the repeat runs; inconclusive means weak or mixed curves; inactive means no such curve, though single readings can be large; an effect the other way counts as inactive or inconclusive.
What was measured:
[1] = qHTS assay to identify aromatase inhibitors - cell viability counter screen (AID 743084);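 further: cells stimulated with testosterone during compound exposure; nearly all actives have a fitted effect of over 55% in size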; further: potency means the concentration at half of the fitted maximal effect
[2] = qHTS assay to identify small molecule that activate the aryl hydrocarbon receptor (AhR) signaling pathway - cell viability counter screen (AID 743086); further: nearly all actives have a fitted effect of over 45% in size; further: potency means the concentration at half of the fitted maximal effect
In short: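 Cytotoxicity counter screen: CellTiter-Fluor signal (30 min, 37 C) in 4000 HepG2 cells/well carrying the DRE-luciferase reporter, following 24 h compound exposure at 37 C.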

[3] = biological target: Peroxisome proliferator-activated receptor gamma (Homo sapiens) (UniProt P37231); assay: qHTS assay to identify small molecule agonists of the peroxisome proliferator-activated receptor gamma (PPARg) signaling pathway (AID 743094; active means well fitted activation curve with a large enough effect in the signal ratio in the repeat runs, not every such curve was filed as active; the % refers to the signal ratio)
In short: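 Agonism was assessed in a beta-lactamase reporter system, HEK293H cells with a stably integrated UAS-bla construct under PPARg control; the 17 h treatment at 37C preceded a 1 h room-temperature FRET substrate read.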

[4] = qHTS assay to identify small molecule antagonists of the peroxisome proliferator-activated receptor gamma (PPARg) signaling pathway - cell viability counter screen (AID 743194); further: nearly all actives have a fitted effect of over 55% in size
In short: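 Viability was measured as CellTiter-Glo luminescence in GeneBLAzer PPARg UAS-bla HEK293H cells. These cells had been exposed 17 h at 37 C to compounds together with rosiglitazone at 50 nM final, with the beta-lactamase readout taken in the same wells.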

[5] = qHTS assay for small molecule agonists of the antioxidant response element (ARE) signaling pathway (AID 743202; active means well fitted activation curve with a large enough effect in the signal ratio in the repeat runs, not every such curve was filed as active; the % refers to the signal ratio; further: potency means the concentration at half of the fitted maximal effect)
In short: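 After 16 hours of compound treatment at 37 C, HepG2 cells with a stably integrated ARE-driven beta-lactamase reporter were loaded 2 hours at room temperature with LiveBLAzer B/G FRET substrate and fluorescence intensity measured.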

[6] = qHTS assay for small molecule agonists of the antioxidant response element (ARE) signaling pathway - cell viability counter screen (AID 743203; calls by dose curve; further: nearly all actives have a fitted effect of over 55% in size)
In short: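 ATP content via CellTiter-Glo luminescence served as the viability measure. Cells: ARE-bla HepG2, 2,000 per well. Exposure: 16 hrs, 37C/5% CO2.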

[7] = qHTS assay for small molecule activators of the heat shock response signaling pathway - cell viability counter screen (AID 743209); further: nearly all actives have a fitted effect of over 50% in size
In short: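 Compounds dissolved in DMSO were added to overnight-plated HSE-bla HeLa cells and left 5 h at 37 C. Cell viability was quantified by luminescence using CellTiter-Glo.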

[8] = qHTS assay for small molecule activators of the heat shock response signaling pathway (AID 743210; active means well fitted activation curve with a large enough effect in the signal ratio in the repeat runs, with a control signal flat, not every such curve was filed as active; the % refers to the signal ratio; further: series mostly up to about 63 µM)
In short: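 Compound exposure lasted 5 h at 37 C in HeLa cells carrying a heat-shock-element-driven beta-lactamase reporter. Read-out: fluorescence intensity after 2.5 h room-temperature loading with LiveBLAzer B/G FRET substrate.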

[9] = qHTS assay to identify small molecule agonists of the peroxisome proliferator-activated receptor delta (PPARd) signaling pathway - cell viability counter screen (AID 743211); further: nearly all actives have a fitted effect of over 55% in size
In short: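 In the same wells used for beta-lactamase reporter measurement, cytotoxicity is scored by CellTiter-Glo. HEK293H PPARd-bla cells receive compound for 17 h at 37C following a 5 h settling period.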

[10] = biological target: Peroxisome proliferator-activated receptor delta (Homo sapiens) (UniProt Q03181); assay: qHTS assay to identify small molecule agonists of the peroxisome proliferator-activated receptor delta (PPARd) signaling pathway (AID 743212; calls by dose curve)
In short: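 Beta-lactamase reporter readout: a ratiometric FRET signal from the LiveBLAzer substrate after 2 h at room temperature. Compound exposure at 37 °C in PPARδ-bla HEK293H cells driven by an upstream activator sequence.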

[11] = biological target: Peroxisome proliferator-activated receptor delta (Homo sapiens) (UniProt Q03181); assay: qHTS assay to identify small molecule antagonists of the peroxisome proliferator-activated receptor delta (PPARd) signaling pathway (AID 743215; active means well fitted inhibition curve with a large enough effect in the signal ratio in the repeat runs, not every such curve was filed as active; the % refers to the signal ratio;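 further: cells stimulated with agonist L165041 at 300 nM final during compound exposure; series mostly up to about 62 µM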)
In short: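 Here, a reporter line (HEK293H, beta-lactamase under a UAS) measures PPARd signaling. Compounds are tested against agonist L165041 at 300 nM final concentration over 17 h at 37 C, with fluorescence read after substrate.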

[12] = qHTS assay to identify small molecule agonists of the farnesoid-X-receptor (FXR) signaling pathway - cell viability counter screen (AID 743218); further: nearly all actives have a fitted effect of over 45% in size
In short: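 Quantitative HTS counter screen measuring ATP-based viability via CellTiter-Glo luminescence in HEK 293T cells carrying a UAS-driven beta-lactamase reporter, after 16 h compound exposure at 37 C.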

[13] = qHTS assay to identify small molecule antagonists of the farnesoid-X-receptor (FXR) signaling pathway - cell viability counter screen (AID 743221; active means well fitted cell-killing curve with a large enough effect in the repeat runs, not every such curve was filed as active; further: nearly all actives have a fitted effect of over 50% in size)
In short: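 Here viability was scored by luminescence after CellTiter-Glo addition to wells already read for beta-lactamase. Prior treatment: compound plus CDCA (50 uM final), 16 h, 37 C, HEK 293T FXR-bla cells.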

[14] = biological target: Vitamin D3 receptor (Homo sapiens) (UniProt P11473); assay: qHTS assay to identify small molecule agonists of the vitamin D receptor (VDR) signaling pathway (AID 743222; calls by dose curve)
In short: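 Tox21 cell reporter format: VDR-bla line, 16 h compound exposure in 5% CO2 at 37C, then fluorescence intensity after 2 h with LiveBLAzer B/G FRET substrate.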

[15] = biological target: Peroxisome proliferator-activated receptor gamma (Homo sapiens) (UniProt P37231); assay: qHTS assay to identify small molecule antagonists of the peroxisome proliferator-activated receptor gamma (PPARg) signaling pathway (AID 743191; calls by dose curve; further: series mostly up to about 63 µM; nearly all actives have a fitted effect of over 30% in size)
In short: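 Beta-lactamase reporter under UAS control in HEK293H PPARg-bla cells; compound treatment 17 h at 37C. Read-out: fluorescence intensity after 1 h room-temperature incubation with LiveBLAzer B/G FRET substrate.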

[16] = biological target: Bile acid receptor (Homo sapiens) (UniProt Q96RI1); assay: qHTS assay to identify small molecule antagonists of the farnesoid-X-receptor (FXR) signaling pathway (AID 743217; active means well fitted inhibition curve with a large enough effect in the signal ratio in the repeat runs, not every such curve was filed as active; the % refers to the signal ratio)
In short: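 Test compounds are pin-transferred onto FXR-bla HEK 293T cells, then chenodeoxycholic acid is added at 50 uM final. After 16 h at 37 °C, LiveBLAzer B/G substrate is applied for 2 h at room temperature and fluorescence read.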

[17] = qHTS assay to identify small molecule antagonists of the peroxisome proliferator-activated receptor delta (PPARd) signaling pathway - cell viability counter screen (AID 743213); further: nearly all actives have a fitted effect of over 50% in size
In short: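 Luminescence from CellTiter-Glo, added after the bla read and incubated 30 min at room temperature, gives viability of HEK293H PPARd-bla cells exposed to compounds for 17 h at 37 C with 300 nM L165041.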

[18] = biological target: Vitamin D3 receptor (Homo sapiens) (UniProt P11473); assay: qHTS assay to identify small molecule antagonists of the vitamin D receptor (VDR) signaling pathway (AID 743223; active means well fitted inhibition curve with a large enough effect in the signal ratio in the repeat runs, not every such curve was filed as active; the % refers to the signal ratio)
In short: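 Inhibition of agonist-driven VDR signalling is scored in VDR-bla cells: 3 nM final 1alpha,25-dihydroxyvitamin D3 plus compound, 16 h at 37C, then beta-lactamase detection by FRET substrate fluorescence after 2 h.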

[19] = biological target: Bile acid receptor (Homo sapiens) (UniProt Q96RI1); assay: qHTS assay to identify small molecule agonists of the farnesoid-X-receptor (FXR) signaling pathway (AID 743220; active means well fitted activation curve with a large enough effect in the signal ratio in the repeat runs, not every such curve was filed as active; the % refers to the signal ratio)
In short: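 FXR-UAS-bla HEK 293T cells carrying a UAS-driven beta-lactamase reporter were plated for 5 h at 37C/5% CO2, then exposed to DMSO-dissolved Tox21 10K compounds for 16 h at 37C. A LiveBLAzer B/G FRET substrate was loaded for 2 h at room temperature before fluorescence reading.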

Measured: Potency

Sequence of Vitamin D3 receptor (Homo sapiens) (P11473 whole entry, looked up): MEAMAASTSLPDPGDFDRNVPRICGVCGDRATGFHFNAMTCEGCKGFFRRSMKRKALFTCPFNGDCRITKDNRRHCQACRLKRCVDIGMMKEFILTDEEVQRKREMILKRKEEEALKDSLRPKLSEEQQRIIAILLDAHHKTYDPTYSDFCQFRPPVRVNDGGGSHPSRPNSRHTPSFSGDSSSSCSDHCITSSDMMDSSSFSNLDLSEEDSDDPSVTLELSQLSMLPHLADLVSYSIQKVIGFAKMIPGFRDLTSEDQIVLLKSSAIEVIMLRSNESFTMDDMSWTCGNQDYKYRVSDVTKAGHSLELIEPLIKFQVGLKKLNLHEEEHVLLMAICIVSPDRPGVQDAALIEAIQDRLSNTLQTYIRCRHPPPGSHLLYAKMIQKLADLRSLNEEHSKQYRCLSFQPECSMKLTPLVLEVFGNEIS
Sequence of Peroxisome proliferator-activated receptor delta (Homo sapiens) (Q03181 whole entry, looked up): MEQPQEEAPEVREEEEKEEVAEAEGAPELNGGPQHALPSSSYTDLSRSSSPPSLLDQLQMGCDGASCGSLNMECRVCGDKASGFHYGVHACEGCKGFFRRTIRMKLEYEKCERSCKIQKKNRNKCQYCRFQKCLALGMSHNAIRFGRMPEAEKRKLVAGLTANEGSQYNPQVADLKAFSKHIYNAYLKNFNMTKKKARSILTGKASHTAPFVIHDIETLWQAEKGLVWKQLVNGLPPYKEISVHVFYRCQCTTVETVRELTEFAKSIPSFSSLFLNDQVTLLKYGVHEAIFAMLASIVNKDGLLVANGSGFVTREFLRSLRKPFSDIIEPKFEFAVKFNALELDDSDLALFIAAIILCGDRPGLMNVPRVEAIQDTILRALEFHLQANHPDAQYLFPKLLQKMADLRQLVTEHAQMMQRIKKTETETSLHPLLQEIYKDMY
Sequence of Peroxisome proliferator-activated receptor gamma (Homo sapiens) (P37231 whole entry, looked up): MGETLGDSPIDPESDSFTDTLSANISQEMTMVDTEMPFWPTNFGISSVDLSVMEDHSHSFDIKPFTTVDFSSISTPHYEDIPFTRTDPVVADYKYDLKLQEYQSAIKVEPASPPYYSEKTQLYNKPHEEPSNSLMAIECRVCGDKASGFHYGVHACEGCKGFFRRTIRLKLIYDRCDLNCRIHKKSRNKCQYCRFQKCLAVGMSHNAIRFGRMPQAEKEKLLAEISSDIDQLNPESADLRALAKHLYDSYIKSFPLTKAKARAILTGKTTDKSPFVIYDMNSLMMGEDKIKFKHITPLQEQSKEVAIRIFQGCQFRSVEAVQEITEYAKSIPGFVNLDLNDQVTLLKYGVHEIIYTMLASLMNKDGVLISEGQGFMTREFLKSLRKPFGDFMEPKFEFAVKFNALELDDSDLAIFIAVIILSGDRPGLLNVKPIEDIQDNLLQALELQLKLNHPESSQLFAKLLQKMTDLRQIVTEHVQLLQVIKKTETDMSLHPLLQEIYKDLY
Sequence of Bile acid receptor (Homo sapiens) (Q96RI1 whole entry, looked up): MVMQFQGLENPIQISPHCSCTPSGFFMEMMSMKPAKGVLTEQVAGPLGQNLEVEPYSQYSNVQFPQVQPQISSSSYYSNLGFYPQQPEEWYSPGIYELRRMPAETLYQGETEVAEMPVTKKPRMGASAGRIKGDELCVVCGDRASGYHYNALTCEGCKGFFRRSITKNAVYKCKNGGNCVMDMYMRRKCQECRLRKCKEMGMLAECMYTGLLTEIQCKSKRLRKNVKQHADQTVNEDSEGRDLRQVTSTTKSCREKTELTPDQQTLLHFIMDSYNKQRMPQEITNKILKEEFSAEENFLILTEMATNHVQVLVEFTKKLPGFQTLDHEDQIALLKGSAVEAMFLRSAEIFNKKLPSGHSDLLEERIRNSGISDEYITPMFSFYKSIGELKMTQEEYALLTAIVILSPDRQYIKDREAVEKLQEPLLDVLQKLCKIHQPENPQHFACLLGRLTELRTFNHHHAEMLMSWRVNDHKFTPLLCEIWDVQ

O=C(O)c1c(Cl)ccc(Cl)c1Cl
not listed: [15] | [16] | [17] | [18] | [19]
inactive: all other assays above

CCN(CCC#N)c1ccccc1
not listed: [5] | [10] | [11] | [14] | [17] | [18] | [19]
inactive: all other assays above

COC(OC)C(C)c1ccccc1 (stereo not given)
not listed: [2] | [5] | [6] | [14] | [16] | [19]
inactive: all other assays above

Cn1c(=O)c2c(ncn2CC2OCCO2)n(C)c1=O
not listed: [14] | [15] | [18]
inactive: all other assays above

O=S(=O)(O)CCO
not listed: [6] | [11] | [14] | [15] | [16] | [19]
inactive: all other assays above

O=C(/C=C/c1ccccc1)NCCO
not listed: [15] | [16] | [19]
inactive: all other assays above

COc1cc2c(Nc3ccc(Br)cc3F)ncnc2cc1OCC1CCN(C)CC1
not listed: [2] | [6] | [10] | [14] | [18]
inactive: all other assays above

CCCCCC(=O)OCC
not listed: [5] | [10] | [11] | [16]
inactive: all other assays above

CCOC(=O)OCC/C(SC(=O)OCC)=C(\C)N(C=O)Cc1cnc(C)nc1N
not listed: [2] | [10] | [11] | [14] | [16] | [17] | [19]
inactive: all other assays above

OC[C@@H](O)[C@H](O)[C@@H](O)[C@@H](O)CO
not listed: [6] | [10] | [11] | [16] | [18] | [19]
inactive: all other assays above

Cc1cc(O)c2c(c1)C(=O)c1cccc(O)c1C2=O
active: [5] 10.6 µM
not listed: [15]
inactive: all other assays above

CC1=CC[C@H](CC=O)C1(C)C
not listed: [2] | [6] | [8] | [13]
inactive: all other assays above

C=C(C)C(=O)OC1CC(C)CC(C)(C)C1 (stereo not given)
not listed: [5] | [8] | [11] | [17] | [19]
inactive: all other assays above

O=C1NC2NC(=O)NC2N1 (stereo not given)
not listed: [3] | [10]
inactive: all other assays above

SCCSCCS
not listed: [15] | [18]
inactive: all other assays above

CCCCCC1CCCC(=O)O1 (stereo not given)
not listed: [6] | [15]
inactive: all other assays above

C=CCOCC(CO)(COCC=C)COCC=C
not listed: [3] | [4] | [6] | [8] | [12] | [15] | [16] | [19]
inactive: all other assays above

COc1ccc(N=Nc2cc(C)c(N=Nc3ccc(S(=O)(=O)O)cc3)cc2OC)cc1
inactive: [3] | [4] | [6] | [7] | [9] | [17] | [12] | [13] | [18]
active: [1] 48.6 µM | [2] 48.6 µM

CCCCCCCCCCC
not listed: [5] | [10] | [11] | [14] | [16] | [18] | [19]
inactive: all other assays above

C=CCOCC(O)CCl (stereo not given)
not listed: [2] | [5] | [16] | [19]
inactive: all other assays above

C=CCOc1c(Br)cc(Br)cc1Br
inactive: [1] | [2] | [3] | [15] | [5] | [6] | [7] | [16] | [19] | [14]

CC1=NN(c2ccc(S(=O)(=O)O)cc2)C(=O)C1N=Nc1ccccc1 (stereo not given)
active: [1] 54.5 µM
not listed: [2] | [5] | [8] | [11] | [16] | [18] | [19]
inactive: all other assays above

Nc1cc(S(=O)(=O)O)ccc1S(=O)(=O)O
not listed: [5] | [8] | [10] | [11] | [17] | [19]
inactive: all other assays above

Nc1c(NC/C=C\COc2cc(CN3CCCCC3)ccn2)c(=O)c1=O
active: [1] 13.3 µM
not listed: [2] | [5] | [14] | [19]
inactive: all other assays above

C=CCOc1c(Br)cc(C(C)(C)c2cc(Br)c(OCC=C)c(Br)c2)cc1Br
not listed: [5] | [10] | [11] | [15] | [18] | [19]
inactive: all other assays above

CCN1CN(CC)CN(CC)C1
not listed: [6] | [8] | [9] | [14] | [18] | [19]
inactive: all other assays above

CCC(=O)c1ccc(O)cc1
not listed: [2] | [5] | [10] | [11]
inactive: all other assays above

CCC1COC(=O)O1 (stereo not given)
not listed: [2] | [14]
inactive: all other assays above

CC(=O)Nc1ncc([N+](=O)[O-])s1
not listed: [5] | [11] | [17] | [18] | [19]
inactive: all other assays above

CCCCCCCCCCCCCCCC(=O)NCCO
not listed: [5] | [10] | [11] | [19]
inactive: all other assays above

COc1cc(C=O)ccc1OC(=O)C(C)C
not listed: [10] | [11] | [15] | [16] | [18] | [19]
inactive: all other assays above

O=C1OC(=O)c2ccccc21
not listed: [11] | [12] | [15] | [19]
inactive: all other assays above

COc1ccc(NS(=O)(=O)c2ccc(N)cc2)nn1
not listed: [3] | [11] | [12] | [15]
inactive: all other assays above

CCCCCCCC/C=C\CCCCCCCC(=O)OC[C@@H](O)[C@H]1OC[C@H](O)[C@H]1O
not listed: [4] | [5] | [15] | [16] | [19]
inactive: all other assays above

O=c1cc(O)c(Cl)c[nH]1
not listed: [5] | [17] | [19]
inactive: all other assays above

Source: PubChem BioAssay (Tox21)
